# Where “and” joins values, the source holds several entries; their conditions need not be identical. Equal values may be shown once. Results filed as inconclusive are left out. Entries that show only a call come without a potency. Calls of active or inactive are those of the source. Unless noted, calls come from the whole dose curve; as a rule, active = well fitted curve in the direction sought with a large enough effect; inconclusive = small, poorly fitted or top-dose-only effect, or another doubt; inactive = no such curve, though single readings can be large; an effect the other way counts as inactive or inconclusive.
# Tests used:
# [1] = qHTS Assay for Lipid Storage Modulators (AID 1519; calls by dose curve); conditions: Drosophila S3 cells, BODIPY lipid droplet/cell ratio, laser cytometry, cells loaded with oleic acid
# In short: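 Cells seeded at 5,000 per well were treated with compounds over a concentration series and loaded with oleic acid (400 uM, as added). Lipid droplet fluorescence (488 nm excitation, 500-530 nm channel) was read by laser-scanning cytometry and normalized to 20 uM Triacsin C.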
# [2] = Validation of Assay for Modulators of Lamin A Splicing (AID 1459; active = well fitted curve in the direction sought with a large enough effect in the signal ratio; the % refers to the signal ratio;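 note: cells exposed to compound for two days before reading; ratio rise marks activators and ratio drop marks inhibitors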); conditions: Lamin A splicing dual RFP/GFP fluorescence reporter; series mostly up to 9.22 µM
# In short: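 Dual-reporter HeLa S3 line (lamin A-EGFP minigene, DsRed2) treated with compounds 48 hrs, 0.5% DMSO final. Endpoint: EGFP/DsRed2 total intensity ratio from laser-scanning microplate cytometry.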
# [3] = Counterscreen for APE1 Inhibitors: Fluorescent Dye Displacement Validation Assay (AID 1707); conditions: fluorescent dye displacement from DNA; series mostly up to 57.1 µM
# In short: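 Thiazole Orange displacement from dsDNA: 250 nM ThO with 50 nM TAMRA-labelled abasic-site (tetrahydrofuran) duplex in 50 mM Tris-HCl pH7.5, 50mM NaCl, 2 mM MgCl2, 0.01% Tween-20. Loss of endpoint fluorescence (ex 480 nm, em 540 nm) flags DNA binders.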
# [4] = qHTS for differential inhibitors of proliferation of Plasmodium falciparum line 7G8 (AID 1815); conditions: Plasmodium falciparum 7G8 proliferation inhibition; series mostly up to 28.7 µM;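 note: parasite growth measured after three days of incubation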; note: potency is the fitted concentration of half-maximal effect
# [5] = qHTS for differential inhibitors of proliferation of Plasmodium falciparum line Dd2 (AID 1882); conditions: Potency: Plasmodium falciparum Dd2 proliferation inhibition; series mostly up to 28.7 µM; note: nearly all actives have a fitted effect of over 65% in size
# In short: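 Dd2-infected erythrocytes (0.3% parasitemia, 2.5% hematocrit final) incubated with compound 72 h at 37 C, 5% CO2; lysed with saponin/Triton buffer containing SYBR Green I, incubated overnight in the dark, then read by fluorescence (485/535 nm). Normalized to 0.29 uM artemisinin and DMSO.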
# [6] = molecular target: ATP-dependent DNA helicase Q1 (Homo sapiens) (UniProt P46063); experiment: qHTS Validation Assay for Inhibitors of RecQ-Like Dna Helicase 1 (RECQ1) (AID 2353); conditions: recombinant RECQ1 helicase DNA unwinding assay; series mostly up to 25.6 µM
# Chain of ATP-dependent DNA helicase Q1 (Homo sapiens) (P46063 whole entry, looked up): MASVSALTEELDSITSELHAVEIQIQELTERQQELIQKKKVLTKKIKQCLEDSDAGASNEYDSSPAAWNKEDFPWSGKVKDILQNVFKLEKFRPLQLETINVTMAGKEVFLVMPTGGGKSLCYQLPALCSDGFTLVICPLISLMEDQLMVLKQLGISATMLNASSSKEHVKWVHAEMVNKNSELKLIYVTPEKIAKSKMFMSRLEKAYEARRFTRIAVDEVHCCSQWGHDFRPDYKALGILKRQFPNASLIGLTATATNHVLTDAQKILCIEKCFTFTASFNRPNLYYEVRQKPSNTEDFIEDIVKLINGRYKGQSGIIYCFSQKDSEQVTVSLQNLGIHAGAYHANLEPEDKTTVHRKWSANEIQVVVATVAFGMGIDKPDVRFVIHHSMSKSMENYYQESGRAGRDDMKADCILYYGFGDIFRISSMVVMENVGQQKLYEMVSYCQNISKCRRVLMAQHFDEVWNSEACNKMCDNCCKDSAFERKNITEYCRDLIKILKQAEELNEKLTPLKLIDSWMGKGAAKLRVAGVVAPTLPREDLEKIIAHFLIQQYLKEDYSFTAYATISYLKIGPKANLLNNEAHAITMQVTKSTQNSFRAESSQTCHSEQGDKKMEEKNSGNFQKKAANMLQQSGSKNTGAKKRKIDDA
# In short: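 50 nM RECQ1T1 preincubated 15 min with compound in Tris pH 8.0 buffer with MgCl2, DTT, Tween-20 and 2.5 ug/ml poly(dI-dC); started with 200 nM TAMRA/BHQ-2 forked duplex and 2 mM ATP. Unwinding read as fluorescence (525/598 nm), two reads 2 h apart.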
# [7] = molecular target: RecQ-like DNA helicase BLM (Homo sapiens) (UniProt P54132); experiment: qHTS Validation Assay for Inhibitors of Bloom's syndrome helicase (BLM) (AID 2364); conditions: BLM helicase DNA unwinding, fluorescence, in vitro; series mostly up to 57.1 µM
# Chain of RecQ-like DNA helicase BLM (Homo sapiens) (P54132 whole entry, looked up): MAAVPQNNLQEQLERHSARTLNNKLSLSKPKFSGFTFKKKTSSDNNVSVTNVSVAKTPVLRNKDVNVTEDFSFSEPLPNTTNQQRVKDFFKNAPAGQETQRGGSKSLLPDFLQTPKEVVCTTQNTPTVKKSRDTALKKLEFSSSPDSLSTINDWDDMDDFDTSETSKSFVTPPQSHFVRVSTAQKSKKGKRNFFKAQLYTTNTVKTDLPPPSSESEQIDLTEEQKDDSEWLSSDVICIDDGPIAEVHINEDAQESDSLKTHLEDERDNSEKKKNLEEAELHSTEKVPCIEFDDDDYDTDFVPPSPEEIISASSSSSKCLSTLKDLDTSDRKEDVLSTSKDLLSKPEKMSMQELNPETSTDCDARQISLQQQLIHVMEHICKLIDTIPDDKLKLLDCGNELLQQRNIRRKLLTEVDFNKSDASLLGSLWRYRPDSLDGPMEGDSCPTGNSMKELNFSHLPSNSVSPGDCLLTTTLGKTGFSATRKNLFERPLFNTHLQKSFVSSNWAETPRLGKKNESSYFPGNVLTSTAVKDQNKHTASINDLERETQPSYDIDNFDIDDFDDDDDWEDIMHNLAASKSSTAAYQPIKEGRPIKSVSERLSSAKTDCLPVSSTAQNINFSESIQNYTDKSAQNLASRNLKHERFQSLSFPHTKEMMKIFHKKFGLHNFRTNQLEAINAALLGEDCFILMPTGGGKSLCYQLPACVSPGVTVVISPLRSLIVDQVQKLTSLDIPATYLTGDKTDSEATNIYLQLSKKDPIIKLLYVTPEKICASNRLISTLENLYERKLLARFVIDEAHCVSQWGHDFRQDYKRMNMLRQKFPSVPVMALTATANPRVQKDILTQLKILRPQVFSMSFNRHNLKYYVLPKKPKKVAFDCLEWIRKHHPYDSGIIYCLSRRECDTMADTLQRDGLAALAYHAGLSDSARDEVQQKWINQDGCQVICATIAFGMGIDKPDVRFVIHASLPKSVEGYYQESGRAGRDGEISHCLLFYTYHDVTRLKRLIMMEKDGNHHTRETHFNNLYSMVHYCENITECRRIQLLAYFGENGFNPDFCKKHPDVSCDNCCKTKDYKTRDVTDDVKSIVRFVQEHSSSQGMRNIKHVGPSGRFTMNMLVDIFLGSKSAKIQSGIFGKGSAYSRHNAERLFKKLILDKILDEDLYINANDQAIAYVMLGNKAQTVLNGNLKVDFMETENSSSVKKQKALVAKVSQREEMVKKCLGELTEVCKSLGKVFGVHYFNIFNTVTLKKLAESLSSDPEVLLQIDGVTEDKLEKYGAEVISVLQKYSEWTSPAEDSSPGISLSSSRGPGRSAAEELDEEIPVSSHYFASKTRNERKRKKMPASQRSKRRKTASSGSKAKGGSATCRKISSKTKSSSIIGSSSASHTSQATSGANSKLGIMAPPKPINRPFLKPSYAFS
# In short: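 BLM 50 nM in 25 mM Tris-HCl pH 8.0, 5 mM NaCl, 2 mM MgCl2, 1 mM DTT, 0.01% Tween-20, 2.5 ug/ml poly(dI-dC); 15 min cpd preinc, RT. Start: 200 nM forked DNA + 2 mM ATP (final). TAMRA read, 2 reads 2 h apart.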
# [8] = molecular target: alpha-glucosidase (Oryza sativa, rice) (UniProt Q653V4); experiment: Counterscreen for Glucocerebrosidase Inhibitors: qHTS Assay for Rice alpha-Glucosidase at pH 5.0 (AID 997); conditions: rice alpha-glucosidase enzyme activity; series mostly up to 76.9 µM
# In short: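 Rice alpha-glucosidase (4 nM final) with 400 uM 4-methylumbelliferyl-alpha-D-glucopyranoside in citrate buffer pH 5.0, 20 min at room temperature, stopped at pH 10; fluorescence 365/440 nm, compounds 0.7 nM–77 uM, AC50 from Hill fits.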
# [9] = molecular target: Endonuclease 4 (Escherichia coli (strain K12)) (UniProt P0A6C1); experiment: Counterscreen for APE1 Inhibitors: qHTS Validation Assay for Inhibitors of Endonuclease IV (AID 1708); conditions: E. coli endonuclease IV, DNA cleavage fluorescence; series mostly up to 57.1 µM
# In short: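 Concentration-response counterscreen run identically to the APE1 assay: 15 min room-temperature preincubation of 2 nM enzyme with compound, reaction started with 50 nM quenched abasic DNA, progress taken from kinetic fluorescence.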
# [10] = qHTS for differential inhibitors of proliferation of Plasmodium falciparum line GB4 (AID 1816); conditions: Potency: Plasmodium falciparum GB4 proliferation inhibition; series mostly up to 28.7 µM;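 note: parasite growth measured after 72 h incubation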; note: potency is the fitted concentration of half-maximal effect
# [11] = qHTS for differential inhibitors of proliferation of Plasmodium falciparum line 3D7 (AID 1876);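 note: parasite growth measured after three days of culture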; conditions: P. falciparum 3D7 proliferation inhibition; series mostly up to 28.7 µM
# [12] = qHTS for differential inhibitors of proliferation of Plasmodium falciparum line D10 (AID 1877); conditions: series mostly up to 28.7 µM;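 note: parasites grown with compound for 72 h before DNA staining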
# [13] = qHTS for differential inhibitors of proliferation of Plasmodium falciparum line W2 (AID 1883); conditions: Potency: Plasmodium falciparum W2 proliferation inhibition; series mostly up to 28.7 µM;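 note: parasites grown with compound for 72 h before lysis and staining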; note: potency is the fitted concentration of half-maximal effect
# [14] = qHTS Assay for Modulators of Human Peripheral Myelin Protein 22 (PMP22) Expression/Activity (AID 1967; active = well fitted curve in the direction sought with a large enough effect in the signal ratio; the % refers to the signal ratio); conditions: Cell-based PMP22 reporter, dual-color luciferase ratio, 0% = compound-free control cells, mouse Pmp22 promoter in mouse Schwann cells; series mostly up to 115 µM
# In short: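 Engineered MSC80 cells, Pmp22-promoter green and EF-alpha red luciferase reporters; 24h compound treatment at 37 °C. Concentration-response fits on green, red and ratio signals, each overlap-corrected, with %Activity normalized to untreated wells.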
# [15] = molecular target: Ferritin light chain (Equus caballus) (UniProt P02791); experiment: qHTS Validation Assay for Identification of Novel General Anesthetics (AID 2323); conditions: horse apoferritin, anesthetic-site fluorescent probe displacement; series mostly up to 76.9 µM
# Chain of Ferritin light chain (Equus caballus) (P02791 2-175 limits assumed): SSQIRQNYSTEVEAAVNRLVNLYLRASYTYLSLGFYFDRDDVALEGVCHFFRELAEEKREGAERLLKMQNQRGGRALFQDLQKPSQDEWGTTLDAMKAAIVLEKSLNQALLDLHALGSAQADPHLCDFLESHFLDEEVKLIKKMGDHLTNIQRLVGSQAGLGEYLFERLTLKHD
# In short: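 Normalized fluorescence response, scaled between free 1-AMA and 1-AMA/apoferritin complex, fitted to a four-parameter Hill equation for concentration-effect values. Binding mix: 10 uM horse-spleen apoferritin, 50% saturated 1-AMA in PBS; read 380/535 nm after 10 min.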
# [16] = Cytometric Cell-Based qHTS for Inhibitors of the mTORC1 Signaling Pathway in MEF (Tsc2-/-, p53-/-) Cells (AID 2660); conditions: mTORC1 pathway cytometry; series mostly up to 38.3 µM;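 note: percent of cells above a phospho-rpS6 to PI ratio cutoff in each well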
# In short: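 Readout: Alexa-488 phospho-rpS6 (Ser235/236) intensity divided by PI intensity, thresholded against 7.5 nM rapamycin wells and reported as % positive cells. PI cell count served as the viability measure. Compound exposure was 24 hrs at 37 degree Celsius.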
# [17] = High Content Imaging Cell-Based qHTS for Inhibitors of the mTORC1 Signaling Pathway in MEF (Tsc2-/-, p53-/-) Cells (AID 2666); conditions: at 38.3 µM (top of the series);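 note: percent of cells scored positive for phospho-rpS6 Ser235/236 immunostaining by imaging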
# In short: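 Read-out: % positive cells per well, with thresholds from highest- and lowest-signal wells, based on phospho-rpS6 (Ser235/236) intensity normalized to Hoechst nuclear stain. Cells: Tsc2-/-, p53-/- MEFs carrying empty vector; compound 24 hrs, 37 degree Celsius.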
# [18] = Cytometry Cell-Based qHTS for Inhibitors of the mTORC1 Signaling Pathway in MEF cells (AID 2668); conditions: mTORC1 pathway readout; series mostly up to 38.3 µM;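 note: Tsc2-/- p53-/- mouse embryonic fibroblasts stably re-expressing wild-type Tsc2; percent cells positive for phospho-rpS6 Ser235/236 relative to propidium iodide stain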
# In short: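 In MEFs grown in DMEM + 10% FBS, a 24 hrs compound exposure preceded imaging of phospho-rpS6 Ser235/236 by laser-scanning cytometry.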
# [19] = qHTS Assay for Identification of Small Molecule Inducers of Hypoxia Response (AID 2120; active = well fitted curve in the direction sought with a large enough effect in the signal ratio, with a control signal flat, not every such curve was filed as active; the % refers to the signal ratio); conditions: hypoxia response reporter cells, beta-lactamase ratio readout; series mostly up to 104 µM
# In short: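 ME-180 HRE-bla cells plated in Opti-MEM/0.5% dialyzed FBS, rested 4-5 h, then dosed with compound titrations by pin tool. After 17 h at 37 degrees C, CCF4 dye loaded 2.5 h at RT; 460/530 nm ratio gave %Activity and AC50.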
# [20] = qHTS for differential inhibitors of proliferation of Plasmodium falciparum line HB3 (AID 1886); conditions: Potency: Plasmodium falciparum HB3 proliferation inhibition; series mostly up to 28.7 µM;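 note: parasites grown with compound for 72 h before SYBR Green readout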
# [21] = measured here: cell count channel max response
# [22] = measured here: lipid channel max response
structure (smiles),measurement,setting,value
NCC(=O)O,"activity change, negative = inhibition",[1]; at 57.5 µM (top of the series),-2.71% (inactive)
same,max response,[1]; [21],5.73%
same,max response,[1]; [22],4.04%
COc1cccc2c1[C@@H]1CN(CCCCn3c(=O)[nH]c4c(sc5ncc(-c6ccccc6)nc54)c3=O)C[C@@H]1CO2,outcome,[2],inactive
same,"activity change, negative = inhibition",[1]; at 57.5 µM (top of the series),0.568% (inactive)
same,max response,[1]; [21],7.98%
same,max response,[1]; [22],9.55%
same,outcome,[3],inactive
same,Potency,[4],11.2 µM (active)
same,Potency,[5],inactive
same,outcome,[6],inactive
same,outcome,[7],inactive
NC(N)=NCCCCN=C(N)N,outcome,[8],inactive
same,outcome,[2],inactive
same,"activity change, negative = inhibition",[1]; at 25.7 µM (top of the series),-0.421% (inactive)
same,"activity change, negative = inhibition",[1]; at 57.5 µM (top of the series),-1.91% (inactive) and 4.1% (inactive) and 0.28% (inactive)
same,outcome,[3],inactive
same,outcome,[9],inactive
same,Potency,[4],inactive
same,Potency,[10],inactive
same,Potency,[11],inactive
same,Potency,[12],inactive
same,Potency,[5],inactive
same,Potency,[13],inactive
same,outcome,[14],inactive
same,outcome,[15],inactive
same,outcome,[6],inactive
same,outcome,[7],inactive
same,outcome,[16],inactive
same,outcome,[17],inactive
same,outcome,[18],inactive
Cc1ccc2c(Cl)cc(Cl)c(O)c2n1,"activity change, negative = inhibition",[1]; at 57.5 µM (top of the series),4.67% (inactive)
same,max response,[1]; [21],-3.23%
same,max response,[1]; [22],2.66%
O=C(O)/C=C(\CC(=O)O)C(=O)O,"activity change, negative = inhibition",[1]; at 57.5 µM (top of the series),3.99% (inactive)
same,max response,[1]; [21],-7.3%
same,max response,[1]; [22],1.94%
OCc1c[nH]c2ccccc12,"activity change, negative = inhibition",[1]; at 57.5 µM (top of the series),3.03% (inactive)
same,max response,[1]; [21],0.192%
same,max response,[1]; [22],7.12%
same,outcome,[19],inactive
CCN(CC)CCOc1ccc(/C(=C(\Cl)c2ccccc2)c2ccccc2)cc1,"activity change, negative = inhibition",[1]; at 57.5 µM (top of the series),-1.21% (inactive)
same,max response,[1]; [21],9.36%
same,max response,[1]; [22],11.5%
Nc1c2ccccc2nc2ccccc12,"activity change, negative = inhibition",[1]; at 57.5 µM (top of the series),-13.1% (inactive)
same,max response,[1]; [21],-6.77%
same,max response,[1]; [22],-18.9%
Brc1ccc([C@H]2CN3CCSC3=N2)cc1,outcome,[8],inactive
same,outcome,[2],inactive
same,"activity change, negative = inhibition",[1]; at 57.5 µM (top of the series),0.192% (inactive)
same,max response,[1]; [21],-9.46%
same,max response,[1]; [22],-7.25%
same,outcome,[3],inactive
same,outcome,[9],inactive
same,Potency,[4],11.2 µM (active)
same,Potency,[10],12.6 µM (active)
same,Potency,[12],inactive
same,Potency,[13],7.94 µM (active)
same,outcome,[14],inactive
same,outcome,[6],inactive
same,outcome,[16],inactive
same,outcome,[17],inactive
same,outcome,[18],inactive
CCOC(=O)NNc1nncc2ccccc12,"activity change, negative = inhibition",[1]; at 25.7 µM (top of the series),0.543% (inactive)
same,max response,[1]; [21],-3.66%
same,max response,[1]; [22],-3.48%
C[N+](C)(C)CCO,outcome,[8],inactive
same,outcome,[2],inactive
same,outcome,[3],inactive
same,Potency,[4],inactive
same,Potency,[10],inactive
same,Potency,[11],inactive
same,Potency,[12],inactive
same,Potency,[5],inactive
same,Potency,[13],inactive
same,Potency,[20],inactive
same,outcome,[14],inactive
same,outcome,[15],inactive
same,outcome,[6],inactive
same,outcome,[16],inactive
same,outcome,[17],inactive
same,outcome,[18],inactive
Nc1ncnc2n[nH]c(Nc3ccc(F)cc3)c12,outcome,[16],inactive
same,outcome,[17],inactive
N[C@@H](Cn1ccc(=O)c(O)c1)C(=O)O,outcome,[16],inactive
same,outcome,[17],inactive
same,outcome,[18],inactive

# — PubChem BioAssay (NCATS)
